Experimental findings from PubChem BioAssay (NCI) are described below.

About 83,000 compounds went through this panel and 20% of them were active in at least one assay; those are over-represented in the sample as a whole.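 Percent growth is the endpoint: 0 to 100 indicates growth inhibition (40 means 60% inhibition), 0 means no net growth, and negative values indicate cell death.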 Active and inactive are the calls of the source. The calls were made as follows: active = growth percent below 10; inactive = the rest.

For this test, the system named is HL-60(TB) leukemia. The experiment in a line: NCI-60 one-dose screen, 48 h (100 = growth as untreated, 0 = no growth, -100 = all killed). The settings on record: 10 µM unless noted.
In the case of `CCOC(CNCc1cc(C)c2[nH]c3ccccc3c2c1C)OCC`, the growth was 86% (inactive). The same measure for `Cc1cc(N)c2cc(NC(=O)/C=C\c3ccccc3Cl)ccc2n1`: -29.3% (active); for `CC(=O)O[C@H]1CC[C@]2(C)[C@H]3C(=O)C=C4[C@@H]5C[C@](C)(C(=O)N6CCCNCC6)CC[C@]5(C)CC[C@@]4(C)[C@]3(C)CC[C@H]2C1(C)C`: -61.9% (active).

On to `COc1ccc(OCC(=O)Nc2ccc(-c3nc4ccccc4s3)cc2C)cc1`, for which the growth was 48.2% (inactive). The figure for `NS(=O)(=O)c1ccc(CCN2C(=O)C3C(C2=O)C2(Cl)C(Cl)=C(Cl)C3(Cl)C2(Cl)Cl)cc1` (configuration not stated) is 78.4% (inactive); for `COc1cc(NC(=O)Nc2cnc(Nc3ccc(N4CCOCC4)cc3)nc2Oc2ccc(C(F)(F)F)cc2)cc(OC)c1` it is 96.4% (inactive). The same measure for `N#Cc1c(-c2ccccc2)nc2c(c(-c3ccc(Cl)cc3)nn2-c2ccccc2)c1-c1ccc([N+](=O)[O-])cc1`: 103% (inactive); for `Nc1cccc(-c2ccc(COc3ccc(CC4SC(=O)NC4=O)cc3)cc2)c1` (configuration not stated): 43.4% (inactive); for `COc1ccc(C2C3(C#N)C(N)=NC(=C(C#N)C#N)C23C#N)cc1OC` (configuration not stated): 107% (inactive). The figure for `COc1ccc(/C=C2/C(=O)ON=C2C)cc1` is 103% (inactive); for `Cc1ccccc1N=C(N)Nc1ccccc1C` (tested in a mixture with another compound) it is -25% (active). For the compound `COc1ccc(/C=C(/C(=O)N2CCCC2)c2cc(OC)c(OC)c(OC)c2)cc1`, the growth was -14.7% (active). The figure for `C=C(OC(C)=O)c1ccccc1` is 72.9% (inactive); for `COc1cc(/C=C/C(=O)c2c(C)oc3nc[nH]c(=O)c23)ccc1O` it is 117% (inactive); for `CC(=O)Nc1c(Br)cc2c(c1Br)Cc1cc(Br)ccc1-2` it is 98.5% (inactive). The same measure for `CO[C@H]1C[C@@H]2CC[C@@H](C)[C@@](O)(O2)C(=O)C(=O)N2CCCC[C@H]2C(=O)O[C@H]([C@H](C)C[C@@H]2CC[C@@H](OCCO)[C@H](OC)C2)CC(=O)[C@H](C)/C=C(\C)[C@@H](O)[C@H](OC)C(=O)[C@H](C)C[C@H](C)\C=C/C=C/C=C/1C`: 75.7% (inactive); for `CC(C)(C)c1ccc(N2CSC(=S)N(c3ccc(C(C)(C)C)cc3)C2)cc1`: 92.7% (inactive). The same measure for `Nc1ccc2[nH]c(-c3ccccc3)cc(=O)c2c1`: 88.2% (inactive). As to `c1ccc(-c2nn(-c3ccccc3)[n+](-c3cccc4ccccc34)n2)cc1`, the growth was -25.8% (active). `Nc1ncc(-c2ccc3ncnc(Nc4ccc(F)c(Cl)c4)c3c2)cn1`: the growth is 103% (inactive). The same measure for `O=C(c1ccc(OCCN2CCCCC2)cc1)c1c(-c2ccc(O)cc2)sc2cc(O)ccc12`: 76.8% (inactive). With `CC[C@@]1(OC(=O)CN(C)C)C(=O)OCc2c1cc1n(c2=O)Cc2cc3c(N)cccc3nc2-1`, the growth is -2.25% (active). The same measure for `COc1ccc(-c2cc(Nc3ccnc(N4CCOCC4)n3)on2)cc1`: -29.9% (active); for `CC(c1ccc(-n2cccn2)cc1)c1cnc(N2CCc3ccc(C(N)=O)cc3C2)s1` (configuration not stated): 48.9% (inactive). Take `COC(=O)c1cc(-c2ccc(S(C)(=O)=O)cc2)[nH]c1N/N=C/c1c(Cl)cccc1Cl`: the growth is -22.3% (active). The same measure for `CCCCC/C(C=C(C#N)C#N)=C/c1ccccc1`: 6.33% (active); for `CCOC(=O)c1nn(C2CCCCO2)c2ccc(NC(=O)CSc3nc4ccccc4c(=O)[nH]3)cc12` (configuration not stated): 118% (inactive); for `CN1CCN(C2=C(Cl)C(=O)c3ccccc3C2=O)CC1`: 24.8% (inactive). The same measure for `COc1ccc2c(c1)c(-c1ccc(-c3cn(C)c4ccc(OC)cc34)[nH]1)cn2C`: -24.7% (active). The figure for `CC1=CSC2=NCCN12` is 97.1% (inactive); for `C=CN(C(=O)N1CCN(c2cc3c(cc2F)c(=O)c(C(=O)O)cn3C2CC2)CC1)c1nc(-c2ccccc2)cs1` it is 58.1% (inactive). In the case of `O=C(N/N=C/c1c(Cl)cccc1Cl)c1ccccc1Nc1cccc(C(F)(F)F)c1`, the growth was 95.3% (inactive).

`NC(Cc1ccc(O)c([N+](=O)[O-])c1)C(=O)O` (configuration not stated): the growth was 114% (inactive). As to `O=C1c2cccc(NCCN=Cc3cc(O)ccc3O)c2C(=O)c2c(NCCN=Cc3cc(O)ccc3O)cccc21`, the growth was -72.5% (active).

As for `CCOC(=O)C/C(=N\Nc1cc(=O)[nH]c2ccc(OC)cc12)C(=O)OCC`, the growth was 94% (inactive).

Take `Cc1ccc2[nH]c(=S)[nH]c(=O)c2c1`: the growth is 105% (inactive). The figure for `Cn1ccc2c1CC1CN(Cc3ccco3)C(=O)C1C2C(=O)O` (configuration not stated) is 98.8% (inactive).
